Test results as given in PubChem BioAssay (NCI).
Compounds without any hit were thinned out: in the full panel of roughly 79,000, 15% have a hit. Cut-off read from the data, not from the text of the source: active = growth inhibition above about 70%; inactive = the rest.

Tests used:
[1] = NCI Yeast Anticancer Drug Screen. Data for the rad50 strain (AID 155);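 note: 0% = growth of vehicle-only cultures of the same strain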; conditions: S. cerevisiae rad50 strain growth inhibition; at 50.0 µM; stronger effect = higher value
Method in brief: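 Readout: growth inhibition relative to vehicle-treated cultures. Compound exposure was carried out in a genetically defined yeast strain deficient in DNA damage repair.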

[2] = NCI Yeast Anticancer Drug Screen. Data for the mec2-1 strain (AID 157); conditions: S. cerevisiae mec2-1 strain, at 50.0 µM, stronger effect = higher value
Method in brief: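 Readout is yeast growth inhibition, normalised to vehicle-treated controls, in the mec2-1 strain exposed to compound.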

[3] = NCI Yeast Anticancer Drug Screen. Data for the sgs1 mgt1 strain (AID 161);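 note: 0% = growth of cultures given vehicle only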; conditions: S. cerevisiae sgs1 mgt1 strain, at 50.0 µM, stronger effect = higher value
Method in brief: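 Yeast cells carrying a defined DNA-repair defect were exposed to test compounds. Growth inhibition was measured relative to vehicle-treated controls.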

[4] = NCI Yeast Anticancer Drug Screen. Data for the cln2 rad14 strain (AID 165);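 note: 0% = growth equal to vehicle treated cultures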; conditions: S. cerevisiae cln2 rad14 strain, at 50.0 µM, stronger effect = higher value
Method in brief: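 Relative to vehicle controls, growth inhibition of compound-treated cln2 rad14 yeast was recorded.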

[5] = NCI Yeast Anticancer Drug Screen. Data for the bub3 strain (AID 167); conditions: S. cerevisiae bub3 mutant strain, at 50.0 µM, stronger effect = higher value
Method in brief: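 Readout: yeast growth inhibition, expressed relative to vehicle-only wells. The test organism is a mutant strain from a panel with lesions in DNA repair or checkpoint genes.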

[6] = NCI Yeast Anticancer Drug Screen. Data for the mlh1 rad18 strain (AID 175); conditions: S. cerevisiae mlh1 rad18 strain growth inhibition; at 50.0 µM; stronger effect = higher value
Method in brief: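 Test agents were incubated with a yeast strain of defined genotype (DNA damage repair defect). Inhibition of growth was derived by comparison with vehicle-exposed cultures.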

Measured: growth inhibition

C=C1CCN(c2ccc([N+](=O)[O-])cc2)C1=O
inactive: [1] 0% | [2] -11.2% | [3] 4.05% | [4] -37.6% | [5] 10.3% | [6] 10.3%

NN1CC(=O)N(c2ccccc2)CC1=O
inactive: [1] 0.5% | [2] 4.45% | [3] -0.6% | [4] 42.8% | [5] -7.65% | [6] 4.7%

CC(C)=CC1C(CO)C1(C)C (stereo unspecified)
inactive: [1] -7.8% | [2] -17.2% | [3] 23.8% | [4] -16.6% | [5] -6.25% | [6] -16.9%

Cc1ccc(OS(=O)(=O)c2ccccc2)cc1
inactive: [1] 36% | [2] 20.4% | [3] 49.1% | [4] -42.6% | [5] 35.2% | [6] 36.6%

N#CC1=C(Nc2ccccc2)CCC1
inactive: [1] 5% | [2] -11.6% | [3] -0.8% | [4] -38.8% | [5] 2.25% | [6] -5.4%

CC(COc1ccccc1)OC(=O)CCl (stereo unspecified)
inactive: [1] 0.75% | [2] 5.6% | [3] -6.65% | [4] -16.9% | [5] -16.5% | [6] 27.6%

CCN(CCNc1cc(OC)cc2cccnc12)c1ccccc1
inactive: [1] 59.9% | [2] 20.7% | [3] 48.4% | [4] 23.2% | [5] 47% | [6] 68.2%

CCCCN(C=O)c1ccccc1
inactive: [1] 3.15% | [2] 9.65% | [3] 2.95% | [4] 7.15% | [5] -8.45% | [6] 27.9%

Cc1cc(C)c(C2[C@H]3C(=O)N(c4ccc(Cc5ccc(N6C(=O)[C@@H]7ON(c8ccccc8)C(c8c(C)cc(C)cc8C)[C@@H]7C6=O)cc5)cc4)C(=O)[C@H]3ON2c2ccccc2)c(C)c1 (stereo partly specified)
inactive: [1] 27.6% | [2] 31.8% | [3] 19.8% | [4] 25.2% | [5] 29.4% | [6] 24.2%

Cc1cc(Cl)cc(Cl)c1OCC(=O)Nc1ccc(Cl)cc1
inactive: [1] 6.45% | [2] 2.45% | [3] 8.5% | [4] 4% | [5] 21.9% | [6] -7.7%

CC(=O)Nc1ccc(C=O)cc1[N+](=O)[O-]
inactive: [1] 14.2% | [2] 33.3% | [3] 4.05% | [4] -12.8% | [5] -0.6% | [6] 13.4%

COc1cc(C(=O)Nc2ccc(N3CCCCC3)cc2)cc(OC)c1OC
inactive: [1] 25.1% | [2] 9.2% | [3] 38.4% | [4] -16.2% | [5] 14.6% | [6] 36.3%

Nc1c(I)cc([N+](=O)[O-])cc1I
inactive: [1] 32.8% | [2] 2.6% | [3] 18% | [4] -16.4% | [5] 25.9% | [6] 19.9%

COC(=O)C(N)C(C)(C)S (stereo unspecified)
inactive: [1] -9.9% | [2] -2.75% | [3] -3.65% | [4] -10% | [5] 6.85% | [6] 2.5%

CC1(S)CCC2CC1C2(C)C (stereo unspecified)
inactive: [1] -15.7% | [2] -54.1% | [3] -35% | [4] 4.95% | [5] -27.4% | [6] -12.1%

COC(=O)[C@@H]1[C@H](OC(C)=O)CCC2[C@@]3(C[C@@H](c4ccoc4)O[C@@H]3OC)[C@H](C)CC[C@]21C(=O)OC (stereo partly specified)
inactive: [1] -12.4% | [2] -5.1% | [3] -39% | [4] -8.7% | [5] -36.9% | [6] -37.5%

CCCC(=O)OCC1OC(n2cc(F)c(=O)[nH]c2=O)C(F)C1OC(=O)CCC (stereo unspecified)
inactive: [1] -1.45% | [2] 15.1% | [3] -5.8% | [4] -13.9% | [5] -2.6% | [6] -7.25%

O=[N+]([O-])c1ccc(NC(=S)Nc2ccc([N+](=O)[O-])cc2)cc1
inactive: [1] 5.05% | [2] -17.6% | [3] -1.1% | [4] -25.8% | [5] 5.7% | [6] 2.75%

Cc1c([N+](=O)[O-])cc2c(c1[N+](=O)[O-])C(=O)c1ccccc1-2
inactive: [1] -2.1% | [2] 4.35% | [3] 8.5% | [4] -14.9% | [5] -6.05% | [6] 7.9%

Nc1nc(SCCCc2ccccc2)c2[nH]cnc2n1
inactive: [1] 7.95% | [2] -2.9% | [3] -3.4% | [4] 25.1% | [5] 31.6% | [6] -6.55%

COc1c2c(cc3nc4ccccc4nc13)CCC(C(C)(C)O)C2 (stereo unspecified)
inactive: [1] 17.9% | [2] -10.2% | [3] -3.45% | [4] 3.9% | [5] -0.7% | [6] 6.3%
